Reference: PubChem BioAssay AID624496 (National Center for Advancing Translational Sciences (NCATS), 2012)
Results filed as inconclusive are left out. Activity calls are given as the source filed them. Calls follow the shape of the dose curve; as a rule, active = well fitted inhibition curve with a large enough effect; inconclusive = small, poorly fitted or top-dose-only effect, or another doubt; inactive = no such curve, though single readings can be large or run the other way.

The compounds below were run against D(2) dopamine receptor (Homo sapiens) (UniProt P14416) (assay: HTS Assay for Allosteric Antagonists of the Human D2 Dopamine Receptor: SAR in Primary Assay.). Conditions: HEK293 T-REx D2 cells, calcium flux, dopamine EC80 antagonism; activity, negative = inhibition: at 41.8 µM (top of the series) unless noted.
Source text: Dopamine receptors (DARs) are involved in the etiology and/or therapy of a number of neuropsychiatric and endocrine disorders. For instance, all receptor-based antiparkinsonian drugs work via stimulating the D2 DAR subtype whereas all FDA-approved antipsychotic agents are antagonists of this receptor. […] There are three different types of allosteric modulators that we are seeking, two of which will stimulate or augment receptor signaling, allosteric agonists and potentiators, while the third, allosteric antagonists, will attenuate receptor signaling. The present project is looking for compound antagonism after an EC80 addition of dopamine by tracking calcium flux in a […], inducible Hek293 Trex D2 cell line, which act through an allosteric site. NIH Chemical Genomics Center [NCGC] NIH Molecular Libraries Probe Centers Network [MLPCN] MLPCN Grant: NS064831 Assay Submitter (PI): David Sibley
Freshly passaged cells are plated in 1536 well black, clear bottom plates at a density of 4000 cells/well in 3 ul of complete media containing 1x tetracycline inducer. After an overnight incubation at 30 deg C in 5% CO2, cells are loaded with 2 ul of the no wash Calcium Assay Kit (ABD Bioquest) and incubated at room temperature for 30 to 90 minutes. Agonist read: A 10 cycle (1 second/cycle) baseline measurement is taken and then the FDSS online 1536 pintool delivers 23 nl of compound library (as well as dopamine controls) to the plate. The plate is measured for kinetically at 1 cycle/sec for 180 seconds. Following the 180 second read, 1 ul of an EC80 (negative modulation assay) is delivered by an onboard pipette head. Measurements are taken kinetically for an additional 180 seconds.

Sequence of D(2) dopamine receptor (Homo sapiens) (P14416 whole entry, looked up): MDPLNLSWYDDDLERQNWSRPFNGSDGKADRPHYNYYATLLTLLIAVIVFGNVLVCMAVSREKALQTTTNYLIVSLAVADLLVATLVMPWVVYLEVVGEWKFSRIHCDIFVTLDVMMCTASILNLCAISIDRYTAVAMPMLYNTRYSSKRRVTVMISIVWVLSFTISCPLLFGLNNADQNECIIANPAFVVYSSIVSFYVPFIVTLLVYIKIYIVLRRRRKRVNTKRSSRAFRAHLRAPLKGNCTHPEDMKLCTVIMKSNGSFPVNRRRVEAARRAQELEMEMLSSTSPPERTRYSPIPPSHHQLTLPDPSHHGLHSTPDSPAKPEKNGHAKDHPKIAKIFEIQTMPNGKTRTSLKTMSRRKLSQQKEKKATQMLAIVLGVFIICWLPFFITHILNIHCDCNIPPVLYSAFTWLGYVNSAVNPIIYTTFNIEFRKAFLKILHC

SMILES	Potency	activity, negative = inhibition
CCN1C(=O)c2ccccc2[S@](=O)c2ccc(C(=O)N[C@H](C)c3ccc(Br)cc3)cc21	8870 nM (active)	–
CN1C(=O)c2ccccc2S(=O)c2ccc(C(=O)NCCc3cccs3)cc21 (stereo not given)	88.7 nM (active)	–
CN1C(=O)c2ccccc2S(=O)c2ccc(C(=O)NCc3cccc(Cl)c3)cc21 (stereo not given)	280 nM (active)	–
CCN1C(=O)c2ccccc2[S@](=O)c2ccc(C(=O)NCc3ccc(F)cc3)cc21	353 nM (active)	–
CN1C(=O)c2ccccc2[S@](=O)c2ccc(C(=O)NCc3ccc(Cl)cc3)cc21	445 nM (active)	–
CCN1C(=O)c2ccccc2S(=O)c2ccc(C(=O)Nc3ccccc3)cc21 (stereo not given)	141 nM (active)	–
CCN1C(=O)c2ccccc2[S@](=O)c2ccc(C(=O)N[C@H](C)c3ccc4ccccc4c3)cc21	70.5 nM (active)	–
CCN1C(=O)c2ccccc2S(=O)c2ccc(C(=O)NCc3ccccc3)cc21 (stereo not given)	705 nM (active)	–
COc1ccc(CNC(=O)c2ccc3c(c2)N(C)C(=O)c2ccccc2S3=O)cc1 (stereo not given)	112 nM (active)	–
CCN1C(=O)c2ccccc2S(=O)c2ccc(C(=O)NCc3ccc(S(C)(=O)=O)cc3)cc21 (stereo not given)	560 nM (active)	–
CN1C(=O)c2ccccc2S(=O)c2ccc(C(=O)NCc3cccnc3)cc21 (stereo not given)	–	-114% [at 4.65 µM] (active)
CN(C)CCCNC(=O)c1ccc2c(c1)N(C)C(=O)c1ccccc1S2=O (stereo not given)	–	-85.7% [at 4.65 µM] (active)
CCN1C(=O)c2ccccc2S(=O)c2ccc(C(=O)NCc3cc(OC)c(OC)c(OC)c3)cc21 (stereo not given)	–	23.4%
CCN1C(=O)c2ccccc2S(=O)c2ccc(C(=O)OCc3ccc(OC)cc3)cc21 (stereo not given)	inactive	–
COc1ccc(CNC(=O)c2cccc(N3C(=O)c4ccccc4C3=O)c2)cc1	–	-114%
CN1C(=O)c2ccccc2S(=O)c2ccc(C(=O)NCc3ccc(Br)cc3)cc21 (stereo not given)	70.5 nM (active)	–
COc1ccc(CNC(=O)c2ccc3c(c2)NC(=O)c2ccccc2S3=O)cc1 (stereo not given)	141 nM (active)	–
CN1C(=O)c2ccccc2S(=O)c2ccc(C(=O)NCc3ccc(Cl)cc3)cc21 (stereo not given)	353 nM (active)	–
CCN1C(=O)c2ccccc2S(=O)c2ccc(C(=O)NCc3ccc(C#N)cc3)cc21 (stereo not given)	141 nM (active)	–
CCN1C(=O)c2ccccc2[S@](=O)c2ccc(C(=O)NCc3ccc(C#N)cc3)cc21	223 nM (active)	–

SMILES	Potency	activity, negative = inhibition
CCN1C(=O)c2ccccc2S(=O)c2ccc(C(=O)NCc3ccc(F)cc3)cc21 (stereo not given)	705 nM (active)	–
CN1C(=O)c2ccccc2S(=O)c2ccc(C(=O)NCCN3CCCC3)cc21 (stereo not given)	280 nM (active)	–
CN1C(=O)c2ccccc2S(=O)c2ccc(C(=O)NCc3ccccc3)cc21 (stereo not given)	560 nM (active)	–
CCN1C(=O)c2ccccc2S(=O)c2ccc(C(=O)NCc3ccc(C(F)(F)F)cc3)cc21 (stereo not given)	141 nM (active)	–
CN1C(=O)c2ccccc2[S@@](=O)c2ccc(C(=O)NCCc3cccs3)cc21	88.7 nM (active)	–
CN1C(=O)c2ccccc2[S@](=O)c2ccc(C(=O)NCCc3cccs3)cc21	280 nM (active)	–
CCN1C(=O)c2ccccc2S(=O)c2ccc(C(=O)NCc3ccc(C(C)(C)C)cc3)cc21 (stereo not given)	353 nM (active)	–
CCN1C(=O)c2ccccc2S(=O)(=O)c2ccc(C(=O)NCc3ccc(OC)cc3)cc21	–	-113%
COc1ccc(CNC(=O)c2ccc3c(c2)C(=O)c2ccccc2C3=O)cc1	–	-113%
CN1C(=O)c2ccccc2S(=O)c2ccc(C(=O)NCCN3CCCCC3)cc21 (stereo not given)	112 nM (active)	–
CN1C(=O)c2ccccc2[S@](=O)c2ccc(C(=O)NCc3cccnc3)cc21	177 nM (active)	–
CCN1C(=O)c2ccccc2S(=O)c2ccc(C(=O)NCc3ccc(SC)cc3)cc21 (stereo not given)	223 nM (active)	–
CCN1C(=O)c2ccccc2S(=O)c2ccc(C(=O)NCc3ccc(C)cc3)cc21 (stereo not given)	–	5.87% [at 4.65 µM]
CCN1C(=O)c2ccccc2[S@@](=O)c2ccc(C(=O)NCc3ccc(OC)cc3)cc21	–	-112%
CCN1C(=O)c2ccccc2S(=O)c2ccc(C(=O)Nc3ccc(OC)cc3)cc21 (stereo not given)	887 nM (active)	–
CCN1C(=O)c2ccccc2S(=O)c2ccc(C(=O)NCc3ccc(OC)cc3)cc21 (stereo not given)	88.7 nM (active)	–
CCN1C(=O)c2ccccc2S(=O)c2ccc(C(=O)NCc3ccc4c(c3)OCO4)cc21 (stereo not given)	112 nM (active)	–
CN1C(=O)c2ccccc2S(=O)c2ccc(C(=O)NCc3ccccn3)cc21 (stereo not given)	223 nM (active)	–
COc1ccc(NC(=O)c2ccc3c(c2)N(C)C(=O)c2ccccc2S3=O)cc1 (stereo not given)	11200 nM (active)	–
COc1ccc(CNC(=O)c2ccc3c(c2)N(Cc2ccccc2)C(=O)c2ccccc2S3=O)cc1 (stereo not given)	88.7 nM (active)	–
